According to PubChem BioAssay AID1159580 (chemical genetic matrix, 2015):
Several values for one entry are separate records, joined by “and”; a condition that tells them apart may be missing. Equal values may be shown once. Screen size: about 5,500 compounds; about 2,000 (36%) were called active. Roughly 18% stayed inconclusive and do not appear here. Cut-off read from the data, not from the text of the source: active = normalized growth mostly below about 0.91 (no sharp cut-off); inconclusive = no clear call, values can overlap the other calls; inactive = mostly above about 0.92. Some of the results follow.

Assay: chemical genetic growth profiling, strain panel (AID 1159580);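 note: tested at 20 µM; growth read once vehicle control cultures reached saturation at 30 °C; 1 = growth at the plate median or of vehicle wells; lower values mean less growth of the strain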
Conditions: S. cerevisiae deletion strains, growth OD

Measured: normalized growth

CN(C)c1nc(N(C)C)nc(N(C)C)n1
inactive: locus YAL021C, strain ccr4, hits give low values 0.992 | locus YAL026C, strain drs2, hits give low values 0.979 | locus YAL030W, strain snc1, hits give low values 1 | locus YAL040C, strain CLN3, hits give low values 0.972 | locus YBL061C, strain skt5, hits give low values 0.959 | locus YBR009C, strain hhf1, hits give low values 0.97 | locus YBR021W, strain FUR4, hits give low values 1 | locus YBR023C, strain chs3, hits give low values 0.969 | locus YBR171W, strain sec66, hits give low values 0.976 | locus YBR229C, strain ROT2, hits give low values 1.01 | locus YBR231C, strain swc5, hits give low values 0.971 | locus YBR279W, strain paf1, hits give low values 1.01 | locus YCL011C, strain gbp2, hits give low values 0.959 | locus YCL016C, strain dcc1, hits give low values 0.966 | locus YCL029C, strain bik1, hits give low values 1.03 | locus YCL061C, strain MRC1, hits give low values 0.979 | locus YCL069W, strain vba3, hits give low values 0.986 | locus YCR088W, strain abp1, hits give low values 0.989 | locus YDL005C, strain med2, hits give low values 0.984 | locus YDL035C, strain GPR1, hits give low values 1.02 | locus YDL040C, strain nat1, hits give low values 0.991 | locus YDL074C, strain BRE1, hits give low values 0.991 | locus YDL101C, strain DUN1, hits give low values 1.01 | locus YDL134C, strain PPH21, hits give low values 1.01 | locus YDL185W, strain tfp1, hits give low values 1.02 | locus YDL192W, strain arf1, hits give low values 1.02 | locus YDR001C, strain nth1, hits give low values 0.977 | locus YDR069C, strain doa4, hits give low values 0.979 | locus YDR101C, strain arx1, hits give low values 1.01 | locus YDR137W, strain rgp1, hits give low values 0.924 | locus YDR150W, strain NUM1, hits give low values 1 | locus YDR159W, strain sac3, hits give low values 0.963 | locus YDR162C, strain NBP2, hits give low values 1.02 | locus YDR195W, strain ref2 0.998 | locus YDR297W, strain sur2, hits give low values 0.981 | locus YDR318W, strain mcm21, hits give low values 1.02 | locus YDR334W, strain swr1, hits give low values 0.942 | locus YDR335W, strain msn5, hits give low values 0.97 | locus YDR363W, strain ESC2, hits give low values 1.03 | locus YDR388W, hits give low values 1.02 | locus YDR392W, strain spt3, hits give low values 0.899 | locus YDR502C, strain sam2, hits give low values 1.01 | locus YEL003W, strain gim4, hits give low values 0.987 | locus YEL037C, strain rad23, hits give low values 0.988 | locus YEL061C, strain CIN8 (second series), hits give low values 0.976 | locus YEL061C, strain CIN8, hits give low values 1 | locus YER002W, strain NOP16, hits give low values 0.995 | locus YER015W, strain faa2, hits give low values 0.969 | locus YER016W, strain bim1, hits give low values 0.987 | locus YER110C, hits give low values 1.02 | locus YER111C, strain swi4, hits give low values 0.981 | locus YER155C, strain BEM2 (second series), hits give low values 0.975 | locus YER155C, strain BEM2, hits give low values 1 | locus YER167W, strain BCK2, hits give low values 1.01 | locus YFR010W, strain ubp6, hits give low values 0.956 | locus YGL078C, strain dbp3, hits give low values 1.01 | locus YGL086W, strain mad1, hits give low values 1 | locus YGL167C, strain pmr1, hits give low values 0.975 | locus YGL173C, strain kem1, hits give low values 0.959 | locus YGL227W, strain vid30, hits give low values 0.989 | locus YGL240W, strain doc1, hits give low values 0.966 | locus YGL248W, strain PDE1, hits give low values 1.01 | locus YGL253W, strain hxk2, hits give low values 0.987 | locus YGR078C, strain PAC10, hits give low values 1 and 0.999 | locus YGR135W, strain pre9, hits give low values 1.03 | locus YGR252W, strain gcn5, hits give low values 1.05 | locus YHR013C, strain ard1, hits give low values 0.964 | locus YHR027C, strain rpn1, hits give low values 0.959 | locus YHR030C, strain SLT2, hits give low values 1.01 and 0.974 | locus YHR079C, strain IRE1 (second series), hits give low values 1.02 | locus YHR079C, strain IRE1, hits give low values 0.981 | locus YHR094C, strain hxt1, hits give low values 1.02 | locus YHR129C, strain ARP1, hits give low values 1.01 | locus YHR142W, strain chs7, hits give low values 0.929 | locus YHR200W, strain rpn10, hits give low values 1.02 | locus YIL066C, strain RNR3, hits give low values 1.01 | locus YIL073C, strain SPO22, hits give low values 1.09 | locus YIL125W, strain kgd1, hits give low values 1.02 | locus YIR030C, strain dcg1, hits give low values 1.03 | locus YJL092W, strain hpr5, hits give low values 0.988 | locus YJL095W, strain BCK1 (second series), hits give low values 0.975 | locus YJL095W, strain BCK1, hits give low values 1 and 0.97 | locus YJL115W, strain asf1, hits give low values 0.959 | locus YJL129C, strain trk1, hits give low values 0.999 | locus YJL134W, strain LCB3, hits give low values 1.01 | locus YJL154C, strain vps35, hits give low values 0.986 | locus YJL164C, strain tpk1, hits give low values 0.989 | locus YJL166W, strain qcr8, hits give low values 0.958 | locus YJL168C, strain set2, hits give low values 1.01 | locus YJL187C, strain SWE1 (second series), hits give low values 1 | locus YJL187C, strain SWE1, hits give low values 0.978 | locus YJR043C, strain POL32, hits give low values 1.01 | locus YJR066W, strain TOR1, hits give low values 0.947
